# GRK2 inh – compounds blocking aptamer binding on GRK2 – biochemical, human GRK2, bead flow cytometry, HTS, primary screen; Beta-adrenergic receptor kinase 1 (Homo sapiens), P25098; inhibition of aptamer binding, % at 10 µM; hit rate 0.59% among 330,000; FAM-aptamer displacement from GRK2;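 active = inhibition of aptamer binding above 40%, roughly 3 SD of noise, on plates passing a quality check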;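 also: median bead fluorescence of bound FAM aptamer so fluorescent compounds give negative values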
# NTR1 ag – agonists of human NTR1, primary screen, imaging, U2OS cells, beta-arrestin-GFP, high content | NTR1-U2OS beta-arrestin-GFP spot imaging, agonist mode | activation, % at 20 µM | hit rate 0.17% among 330,000 | AID 493036, 2011;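 active = activation at or above 40% of the spot to cytoplasm intensity ratio, with at least 20 cells analyzed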
# VLA-4 inh – inhibition in human VLA-4 binding assay, primary screen, VLA-4 allosteric modulator project, MLPCN library, flow cytometry, VLA-4 expressing cells. hit rate 0.2% among 330,000. inhibition, % (about 7 µM as worked out from the volumes in the protocol). ligand binding flow cytometry; in the data active = inhibition above about 50%
# Beta2AR agonist – beta2AR agonists driving receptor internalization, primary screen, cell-based, FAP fluorogen, flow cytometry | response, % (concentration not given with the values) | Am2.2-beta2AR cells | hit rate 0.43% among 340,000;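 active = response above a set limit, near 3 SD of response in nonfluorescent compounds, cut at about 42% in these data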
# Target sequence (P07550 whole entry, looked up): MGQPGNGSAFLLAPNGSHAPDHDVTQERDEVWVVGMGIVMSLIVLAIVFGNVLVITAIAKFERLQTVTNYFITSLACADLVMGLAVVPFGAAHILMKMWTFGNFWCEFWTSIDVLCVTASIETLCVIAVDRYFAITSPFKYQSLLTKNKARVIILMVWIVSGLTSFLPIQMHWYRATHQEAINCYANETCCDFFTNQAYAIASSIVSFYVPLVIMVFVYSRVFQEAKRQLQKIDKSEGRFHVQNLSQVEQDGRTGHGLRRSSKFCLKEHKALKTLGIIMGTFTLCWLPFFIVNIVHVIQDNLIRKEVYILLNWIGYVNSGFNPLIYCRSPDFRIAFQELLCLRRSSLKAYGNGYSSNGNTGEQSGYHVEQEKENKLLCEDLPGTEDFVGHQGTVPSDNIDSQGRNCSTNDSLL
# A1 inh – caspase 3/7 activation in MEF A1-2A-BIM cells, primary screen, A1 inhibitor project, cell-based, luminescence, HTS; caspase activation, % (no concentration beside the values); Caspase-Glo 3/7 luminescence, 3 h; percent of clofoctol response, vehicle zero; AID 2462, 2010; hit rate 0.066% among 330,000;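 active = over half of replicate activation scores above 10%, or exactly half above 10 with the replicate mean above 10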
# GRK2 inh confirm – GRK2 aptamer-displacing inhibitors, retest, confirmation, biochemical, cherry pick 1, bead flow cytometry; shares compounds with GRK2 inh; bead-bound GRK2, FAM-aptamer displacement; aptamer displacement, % at 10 µM; hit rate 4% among 2,000;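 active = aptamer displacement above 40%, near three times the noise of non-fluorescent compounds, on plates passing quality checks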;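 also: negative values mostly reflect intrinsic compound fluorescence rather than true enhancement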
# Aptamer quench SP – quenches fluorescent RNA aptamer, GRK2 hit artifact. shares compounds with GRK2 inh. Carboxyfluorescein RNA aptamer on beads, flow cytometry quenching; active compounds read low. fluorescence response (% of DMSO), % at 10 µM. 2,000 tested, under 10 active. AID 504580;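 active = compounds that quench the bead-bound fluorescent RNA probe, cutting fluorescence to under half of the solvent control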;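 also: counterscreen run without GRK2 so only probe quenching by compound is measured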
# GRK2 CP2 – GRK2 aptamer-displacing inhibitors, hit retest, confirmation, biochemical, cherry pick 2, bead flow cytometry | bead-bound GRK2, FAM-aptamer displacement | shares compounds with GRK2 inh | AID 504782, 2011 | 360 tested, under 10 active | inhibition of aptamer binding, % at 10 µM;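 active = inhibition of aptamer binding above 40%, about triple the noise seen with nonglowing compounds, on plates passing quality control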;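 also: negative values mostly come from compounds that fluoresce themselves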
# FAM quench CP2 – counter-screen for GRK2 binding hits: quenchers of fluorescent RNA aptamer | shares compounds with GRK2 inh | carboxyfluorescein RNA aptamer beads, flow cytometry quenching; active compounds read low | fluorescence response vs DMSO, % at 10 µM | 360 tested, under 10 active | AID 588494;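 active = response vs DMSO under 50%, meaning signal dropped by over half, treated as fluorescence quencher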;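 also: labelled aptamer on streptavidin beads without GRK2 as a quench counter-screen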
# A number is an active result; – = inactive; ? = inconclusive; · = no result given. The list is not random: actives were taken first. Their share in the collection is about 1.3%.
SMILES,GRK2 inh,NTR1 ag,VLA-4 inh,Beta2AR agonist,A1 inh,GRK2 inh confirm,Aptamer quench SP,others
Cc1c(/C=N/NC(=O)CNc2ccccc2)c2ccccn2c1C(=O)c1ccccc1,–,–,–,–,–,·,·,
COCCCNC(=O)CCC(=O)Nc1ccc2nc(N3CCOCC3)cc(C)c2c1,–,–,–,–,–,·,·,
O=C(O)C1C2C=CC(C3CC23)C1C(=O)O (stereo unspecified),–,–,–,–,–,·,·,GRK2 CP2=–;FAM quench CP2=–
Cc1cc2c(c(=O)n1CCN(C)C)C(c1ccc(Cl)cc1)C(C#N)=C(N)O2 (stereo unspecified),–,–,–,–,–,·,·,
Cn1c(CCNC(=O)c2ccccc2)nc2cc(NC(=O)C3CCCCC3)ccc21,–,–,–,–,–,–,–,
CC(=O)c1c(C)[nH]c(C(=O)CN2C(=O)NC(C)(c3ccc(C)cc3)C2=O)c1C (stereo unspecified),54,–,–,–,–,–,–,
O=Cc1cccc(OC(=O)/C=C/c2ccco2)c1,62,–,–,–,–,–,–,
COc1ccc(-c2noc(N3CCC(C(=O)Nc4ccc(OC)c(OC)c4)CC3)n2)cc1,83,–,–,–,–,–,–,
CCOC(=O)C1(Cc2cccc(F)c2)CCN(CC(O)CO)CC1 (stereo unspecified),78,–,–,–,–,–,–,
CNC[C@H]1Oc2c(NS(=O)(=O)c3ccccc3)cccc2C(=O)N([C@H](C)CO)C[C@@H]1C,–,–,–,–,–,·,·,
CCn1cc(C(=O)NC(C)C)c(=O)c2cc(F)c(N3CCN(C(=O)c4ccco4)CC3)cc21,88,–,–,–,–,–,–,
O=C(NC(=S)NCCC1=CCCCC1)c1cccnc1,–,–,–,–,–,·,·,
CC[n+]1ccc(C[n+]2ccccc2)c2ccccc21,54.0,·,–,–,–,–,–,
COc1ccc(CC(=O)OCC(=O)NCc2ccco2)cc1OC,–,–,–,–,–,·,·,
CC(=O)c1ccc(OCCCC(=O)Nc2cccc(S(=O)(=O)N3CCCCC3)c2)cc1,–,–,–,–,–,–,–,
CC(=O)c1ccc(NC(=O)CN2C(=O)COc3ccc(S(=O)(=O)N4CCCC4)cc32)cc1,–,–,–,–,–,·,·,
CCN(CC)CC#CCOC(c1ccccc1)c1ccccc1,79,–,–,–,–,–,–,
CC(C)Sc1nc2ccccc2n2cnnc12,–,–,–,–,–,·,·,
Cc1ccc(CNC(=O)CN2C(=O)NC(C)(c3cccc(Br)c3)C2=O)cc1 (stereo unspecified),56,–,–,–,–,–,–,
CNC1=CC(=O)CC(c2ccccc2)C1 (stereo unspecified),–,–,–,–,–,·,·,
COc1ccc(-n2c3nc4ccccc4nc3c3c(=N)oc(C)nc32)cc1,86,–,–,–,–,·,·,GRK2 CP2=–;FAM quench CP2=–
Cc1nn(CC(=O)N(C)Cc2ccc(F)cc2)c(C)c1[N+](=O)[O-],100,–,–,–,–,·,·,GRK2 CP2=–;FAM quench CP2=–
CN(C)C(=O)c1ccc(NC(=O)CN2C(=O)NC3(CCCc4ccccc43)C2=O)cc1 (stereo unspecified),–,–,–,–,–,·,·,
CCOC(=O)C(C(=O)OCC)c1cc(Br)c2noc3c2c1C(=O)c1ccccc1-3,51,–,–,–,10,–,–,
CC(=O)N/C(=N/c1nc(C)cc(C)n1)Nc1cccc(C)c1C,–,–,–,–,–,–,–,
SMILES,GRK2 inh,NTR1 ag,VLA-4 inh,Beta2AR agonist,A1 inh,GRK2 inh confirm,Aptamer quench SP,others
CCOC(=O)C1(C(=O)OCC)C(C(=O)c2ccccc2)C1c1ccccc1 (stereo unspecified),·,·,·,–,·,·,·,
CC(=O)N(c1ccc(N(C(C)=O)S(=O)(=O)c2cccs2)cc1)S(=O)(=O)c1cccs1,53,–,–,–,–,–,–,
Cc1c(CCC(=O)NC2CC2)c(=O)oc2c(C)c(O)ccc12,–,–,–,–,–,·,·,
CCC(=O)N1CCN(c2ccc(NC(=O)c3ccc([N+](=O)[O-])o3)cc2Cl)CC1,·,·,·,–,·,·,·,
Cc1ccsc1C(=O)OCC(=O)c1cc(C)n(C)c1C,46,–,–,–,–,·,·,GRK2 CP2=–;FAM quench CP2=?
COc1ccc(-c2noc(N3CCC(C(=O)Nc4ccccc4Cl)CC3)n2)cc1,–,–,–,–,–,·,·,
CC(=O)Nc1nc(-c2ccccc2)cc(-c2ccco2)c1C#N,80.0,–,–,–,–,–,–,
O=C(Nc1ccc(Nc2ccccc2)cc1)c1ccccc1,100,–,–,–,–,–,–,
Nc1cccn2c(-c3ccc(Cl)cc3)cnc12,–,–,–,–,–,–,–,
CCn1cc(CN2CCCC(C(=O)c3ccc(-c4ccccc4)c(F)c3)C2)cn1 (stereo unspecified),–,–,–,–,–,·,·,
Cc1noc(C)c1COc1cccc(C(=O)NCc2ccccc2Cl)c1,–,–,–,–,–,–,–,
O=C(N/N=C\c1cc([N+](=O)[O-])ccc1N1CCOCC1)c1ccccn1,89,–,–,–,–,–,–,
Cc1ccc(CNC(=O)C2CCCN2C(=O)Nc2ccccc2)cc1 (stereo unspecified),–,–,–,–,–,·,·,
CC1CCCCC1NC(=O)COc1ncnc2sccc12 (stereo unspecified),–,·,–,–,·,·,·,
CCOC(=O)C1(Cc2cccc(F)c2)CCN(CC2CC2)CC1,–,–,–,–,–,·,·,
COc1ccc(CN(C)C(=O)c2cccc(S(=O)(=O)N3CCCc4ccccc43)c2)c(OC)c1OC,·,·,·,–,·,–,–,
O=C(Cc1ccc2ccccc2c1)NC(Cc1ccccc1)C(=O)O (stereo unspecified),–,–,·,–,·,·,·,
CCc1c(C(=O)OCc2ccccc2)[nH]c(C)c1C,93,–,–,–,–,–,–,
COc1ccc2nc(NC(=O)C3CCCN(S(=O)(=O)c4cccc5nonc45)C3)sc2c1 (stereo unspecified),87,–,–,–,–,–,–,
CCOC(=O)c1c[nH]c(=S)n(-c2ccccc2)c1=O,–,–,–,–,–,·,·,

# Source: PubChem
